# Test results taken from article PMC7819943, “Rice protein-binding microarrays: a tool to detect cis-acting elements near promoter regions in rice”.
# In all, about 68,000 sequences were measured (“fluorescence intensity (a.u.)”: median about 9,100, highest 2% from about 16,000 on). The list comes from a sample in which the highest values are over-represented; it also holds similar and randomly drawn sequences.
# Molecular target: OsWRKY34 (Oryza sativa, UniProt Q0JBA9 1-250)
# Test: protein-binding microarray (RPBM); PBS, 2% BSA, 51.3 ng/ul salmon testes DNA, 50 uM zinc acetate, 200 nM TF, 25 C, 1 h; high values mean tight binding
# Details: protein: recombinant; tags: N-terminal polyhistidine and DsRed monomer fusion (pET32a); label: CyDye5-dUTP incorporated in the synthesized complementary strand; 3' TTTTT single-stranded linker to array surface; dsDNA, one strand shown
# Summary of the method: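 The binding signal for each feature is its fluorescence intensity in arbitrary units. An Axon 4000B scanner was used to read a custom Agilent array that had been made double-stranded with Cy5-dUTP primer extension, blocked with 2% BSA, incubated at 25 °C for 1 h with 200 nM protein in PBS, 2% BSA, salmon testes DNA and 50 µM zinc acetate, and washed. The protein was an N-terminal polyhistidine–DsRed transcription factor fusion from E. coli BL21-CodonPlus, purified on Ni–NTA.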
# OsWRKY34, sequence (Q0JBA9 entry or part of it): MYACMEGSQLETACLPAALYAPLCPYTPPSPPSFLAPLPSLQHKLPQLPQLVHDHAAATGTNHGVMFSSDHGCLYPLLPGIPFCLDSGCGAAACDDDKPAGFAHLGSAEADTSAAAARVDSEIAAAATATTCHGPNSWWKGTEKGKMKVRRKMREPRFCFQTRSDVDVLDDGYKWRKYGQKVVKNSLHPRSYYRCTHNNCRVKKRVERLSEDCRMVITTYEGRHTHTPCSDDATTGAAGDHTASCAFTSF
row,Sequence,binding signal
1,CTTCCTAACGTTCATATCTCTGTGTTTTTAGTGTGTCATACGGAGTCACCTAGTGCAG,9860 fluorescence intensity (a.u.)
2,CACACACACTGCACTTCGGCTCACTCTCTCCACTGTTCTTCGGAGTCACCTAGTGCAG,16700 fluorescence intensity (a.u.)
3,AGTAAGAGATCTCAAATTGATATGGGTTCTTGTTTTATATCGGAGTCACCTAGTGCAG,8150 fluorescence intensity (a.u.)
4,TACCTCCGTTTTCTAATAGATGACGCCGTTGACTTTTTCTCGGAGTCACCTAGTGCAG,20700 fluorescence intensity (a.u.)
5,GGGATCTGAGGCGCGTTTCTTAATTTGCCTTCTCTTTGAGCGGAGTCACCTAGTGCAG,9220 fluorescence intensity (a.u.)
6,GTTTCCATTTCTGTTATTTTTTATTTCAAATTTCATTCTTCGGAGTCACCTAGTGCAG,11800 fluorescence intensity (a.u.)
7,GGGGATTTTTGTACGCTCACGGCATTTTTTTTGTCAGCGACGGAGTCACCTAGTGCAG,17500 fluorescence intensity (a.u.)
8,GTGTTTTGCAAGGTTGTTTCTTTACCTTATCTATATACATCGGAGTCACCTAGTGCAG,9790 fluorescence intensity (a.u.)
9,GTTATCAGCTTTTCTTTTTTTTTTGAAATTTCAGATTATTCGGAGTCACCTAGTGCAG,8980 fluorescence intensity (a.u.)
10,ATATTTAAAAAAGTCAACGGCGTCAAACATTTTGAAACGGCGGAGTCACCTAGTGCAG,16800 fluorescence intensity (a.u.)
11,GTGCTCATCCGCCTCCTCGGGTCGTCTCCATCGACCTCCTCGGAGTCACCTAGTGCAG,9120 fluorescence intensity (a.u.)
12,GAGTGTATTTCATCTCAAGTTAGCATGCGAGTTTTTTTTACGGAGTCACCTAGTGCAG,8210 fluorescence intensity (a.u.)
13,ATCGACCCTTGCGCGGACTCCGCTCTCTTGTTGACCACCTCGGAGTCACCTAGTGCAG,14600 fluorescence intensity (a.u.)
14,ATAGTTGGTGTGTTTATGTAGACTTATTCTATTTTGACGTCGGAGTCACCTAGTGCAG,10400 fluorescence intensity (a.u.)
15,CGAGTGACGAGGTCTTGGGTTGGGGTAGGGGTGGGATGAGCGGAGTCACCTAGTGCAG,19900 fluorescence intensity (a.u.)
16,GCTTCTTCCGTTGCAATTCCATTCTCCTCTCTCTCCTGCTCGGAGTCACCTAGTGCAG,11400 fluorescence intensity (a.u.)
17,TTGATTCCGTGTCGCATATCTGTCTTAATTTCGTGGAAGGCGGAGTCACCTAGTGCAG,9570 fluorescence intensity (a.u.)
18,ATCTTTTTCTACTATCACTATATCATATTCTATTTTTTTTCGGAGTCACCTAGTGCAG,10500 fluorescence intensity (a.u.)
19,TGCTTTTGTATTTTTTTTGCTGTGTATATATCATAAACTTCGGAGTCACCTAGTGCAG,8550 fluorescence intensity (a.u.)
20,GGGAGAGGTGGAGACCAGGAGGTGGGGTGGCGGAGGTCATCGGAGTCACCTAGTGCAG,14300 fluorescence intensity (a.u.)
21,ATTTTAGGGGAGGGTTTTACTTAGCAACTTTCATCTTATTCGGAGTCACCTAGTGCAG,15800 fluorescence intensity (a.u.)

row,Sequence,binding signal
1,CATACTGTTCCACTCGCCCTCGTTTTCTCCGCCACCGAGCCGGAGTCACCTAGTGCAG,8450 fluorescence intensity (a.u.)
2,TTGCCGTACAATCTTGATTTGGAGATCTTCCTGGCCAACACGGAGTCACCTAGTGCAG,9120 fluorescence intensity (a.u.)
3,CAAGCTGTTACTTTCTTGGTGGGCTTCTGTGTGCTTTATTCGGAGTCACCTAGTGCAG,9940 fluorescence intensity (a.u.)
4,GGTCAATTTAGGGCACACACCAAACCAGCCCTTACAACTTCGGAGTCACCTAGTGCAG,8620 fluorescence intensity (a.u.)
5,CCTGTCATGGAGGATGTTTCCTGAAGTTTCAGAGCTGTATCGGAGTCACCTAGTGCAG,8310 fluorescence intensity (a.u.)
6,ATGGGTTGGGACTGTCCTGGTGCGCGATTACTAACGTGGACGGAGTCACCTAGTGCAG,8790 fluorescence intensity (a.u.)
7,CACCAAGCATGTCCATGACCTTGCACTCTTGGCTCACTCGCGGAGTCACCTAGTGCAG,8030 fluorescence intensity (a.u.)
8,GTCGTTGATTTTTTTAAAAATGTTTAACCGTTCGTTTTATCGGAGTCACCTAGTGCAG,8170 fluorescence intensity (a.u.)
9,TCTATTTTATAATCGGTGTGTTTGACTGGTATTTTTTAGCCGGAGTCACCTAGTGCAG,8930 fluorescence intensity (a.u.)
10,TTTTATATCCCTCACCGTACGATCCAACGTTCCGATTTCTCGGAGTCACCTAGTGCAG,8890 fluorescence intensity (a.u.)
11,GGAGGGTGGGGTAGGAGAGGATGCGGCGGGCGCCATGGCTCGGAGTCACCTAGTGCAG,8590 fluorescence intensity (a.u.)
12,TACCATTTCTTTCTTGCTTTTTTAATGCCTAAATCATCTTCGGAGTCACCTAGTGCAG,8050 fluorescence intensity (a.u.)
13,GTCCTTTACACTGATCCTGCACATCGCTCACTGTTTTCTTCGGAGTCACCTAGTGCAG,16800 fluorescence intensity (a.u.)
14,CTCGCCGCCGTTCGTCTCCGCCGCCACCGCCGCCGCCATGCGGAGTCACCTAGTGCAG,11300 fluorescence intensity (a.u.)
15,AACCTTTCTATAGATTTTTTTTTTTTACAAAAACACATCACGGAGTCACCTAGTGCAG,11700 fluorescence intensity (a.u.)
16,AACCCACCTGCACGCACCGTCCTTACCTCTGTTCGATTGACGGAGTCACCTAGTGCAG,16800 fluorescence intensity (a.u.)
17,GGCACGCTACTACTCCTACTATATGATAAAAAAACACTACCGGAGTCACCTAGTGCAG,8150 fluorescence intensity (a.u.)
18,AGATACATACGCCCACCCGCCGCGCCCACTTCCGTCCAAACGGAGTCACCTAGTGCAG,8490 fluorescence intensity (a.u.)
19,ACAGCGACCTTTTGCTGCAAAGCTTTGTTGGGTTTGGGCTCGGAGTCACCTAGTGCAG,8470 fluorescence intensity (a.u.)
20,ACCGGCTCTCTAATCCTTAAATTCTGGCTTTGCTGCTAGTCGGAGTCACCTAGTGCAG,9240 fluorescence intensity (a.u.)
21,ATTATACGTTAATGGCTTTCTCGTTTTGTATACGCTGATTCGGAGTCACCTAGTGCAG,9600 fluorescence intensity (a.u.)
